PNC assembly inh: High Content Assay for Compounds that inhibit the Assembly of the Perinucleolar Compartment | PC3M PTB-GFP, PNC prevalence imaging, 16 h; stronger effect = lower value | activity change (PNC), negative = inhibition, % at 10 µM | hit rate 3.1% among 140,000 | AID 2417, 2010;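 active = readout at or below -70, meaning at least 70% loss of cells showing the perinucleolar compartment, a nuclear body marking cancer cells; inconclusive = readout between -30 and a set limit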;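 also: plate controls were DMSO wells for no effect and camptothecin positive control wells for full effect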
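Read-out is percentage of cells bearing a perinucleolar compartment, from automated 20x imaging of fixed, Hoechst-stained PC3M PTB-GFP cells. Cells were seeded 4 h, then exposed 16 h to compound (23 nl of library stock) in duplicate plates.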
ALDH1A1 block: qHTS Assay for Inhibitors of Aldehyde Dehydrogenase 1 (ALDH1A1) | hit rate 7.3% among 220,000 | Aldehyde dehydrogenase 1A1 (Homo sapiens), P00352 | Potency, µM (titrated, usually from 75.3 µM), without a hit: at the top dose activity, negative = inhibition, hits mostly inhibitors | Purified ALDH1A1, NADH fluorescence, propionaldehyde substrate | AID 1030, 2008;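 also: potency is read from the fitted curve at half-maximal effect; plate controls were no enzyme wells and a reference inhibitor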
HPGD inh: qHTS Assay for Inhibitors of HPGD (15-Hydroxyprostaglandin Dehydrogenase) | Potency, µM, for inactives: top-dose activity change, negative = inhibition, most hits filed as inhibitors | AID 894, 2007 | purified HPGD, NADH fluorescence kinetic, PGE2 substrate | 15-hydroxyprostaglandin dehydrogenase [NAD(+)] (Homo sapiens), P15428 | hit rate 4.3% among 150,000; also: potency is read from the fitted curve at half-maximal effect
Target sequence (P15428 whole entry, looked up): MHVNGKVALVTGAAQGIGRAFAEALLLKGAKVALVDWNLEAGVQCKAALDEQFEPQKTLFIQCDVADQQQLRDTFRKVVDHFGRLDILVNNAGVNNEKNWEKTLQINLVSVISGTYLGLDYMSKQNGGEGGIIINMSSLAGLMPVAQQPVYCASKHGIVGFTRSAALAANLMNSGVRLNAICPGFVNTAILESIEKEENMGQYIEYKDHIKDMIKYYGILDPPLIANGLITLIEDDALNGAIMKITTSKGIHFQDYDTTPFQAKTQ
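NADH formation kinetics: reaction with 30 uM PGE2 and 1 mM NAD+ (final), 20 nM enzyme, Tris-HCl pH 8 with Tween 20, after 15 min compound preincubation at room temperature. Fluorescence change, last versus first of five reads.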
Active calls of the source: *; ? = inconclusive; . = no result shown; [ ] = dose if it differs, or a comment. Sampled rows, rich in hits. Any-hit rate of the full collection: about 11%. Unless noted, calls follow the shape of the dose curve; as a rule, active = well fitted inhibition curve with a large enough effect (not every such curve was filed as active); inconclusive = small, poorly fitted or top-dose-only effect, or another doubt; inactive = no such curve, though single readings can be large or run the other way. Unless noted, % is scaled to controls: 0 for no effect and ±100 for the full control effect.

SMILES | PNC assembly inh | ALDH1A1 block | HPGD inh
COC(=O)C/C=C1\c2ccccc2[C@H](OC)[C@H]1C | . | 7%[13.5 µM] | .
Cc1ccc(C(C)C)c2c1C(c1ccc3c(c1)OCO3)CC(=O)O2 (stereo unspecified) | . | 7% | -7%
O=C(Nc1ccccc1-c1ccccc1)C1CCCC1 | . | 8% | .
Nn1cnnc1N/N=C/c1cc(Br)cc(Br)c1O | 11 | 2% | ?
CN1CCc2c(sc3c2c(=O)n(-c2ccccc2)c2n[nH]c(=S)n32)C1 | ? | ? | -12%
NC(=O)C1CCCN(C(=O)c2ccc(Cl)cc2)C1 (stereo unspecified) | 27 | 3% | -21%
Cc1cc(N2CCN(C)CC2)ccc1NC(=O)c1cccc(S(=O)(=O)N2CCc3ccccc3C2)c1 | . | -12% | .
CCOC(=O)c1cnc(SCc2cccc(C)c2)nc1N | ? | 25µM* | ?
CCOC(=O)c1csc(NC(=O)CSc2nnnn2-c2ccc(OC)cc2)n1 | -17 | 5% | -3%
O=C(CSc1ccccc1C(=O)O)NCc1ccco1 | 21 | 4% | -9%
Cc1ccc(S(=O)(=O)N(C)C)cc1NC(=O)CCNC(=O)c1ccccc1Cl | ? | -8% | -1%
Cc1cccc(C)c1Nc1oc(-c2ccccc2)nc1-c1ccccc1F | . | ? | -1%
O=C(Nc1ccc(Cl)cc1)N(C1=NCCC1)c1ccc(OC(F)F)cc1 | -17 | -7% | -22%
O=C(CCN1C(=O)C2CCCCC2C1=O)Nc1nc(-c2ccccc2)cs1 (stereo unspecified) | . | 5% | .
Cc1ccc(NCCC(=O)c2cccc([N+](=O)[O-])c2)cc1 | -11 | 0.32µM* | -10%
O=C(Nc1ccccc1N1CCCC1)c1cccnc1 | 27 | -9% | -1%
CCCCCCCC(=O)N/N=C(\C)c1cccnc1 | -17 | -3% | 0%
O=C(c1ccc(NC(=S)Nc2ccc(Cl)c(Cl)c2)cc1)N1CCCC1 | 16 | ? | 11µM*
CC(C)NC(=O)CCNC(=O)c1ccc(F)cc1 | 9 | 2.8µM* | -6%
O=C(/C=C/c1ccccc1)N/C(=C/c1ccccc1)C(=O)N1CCCCC1 | 11 | 14µM* | .
CC(C)CCN1C(=O)c2ccc(C(=O)NCC3CCCO3)cc2C1=O (stereo unspecified) | -2 | 4.5µM* | -16%
O=C(CSc1nc2ccccc2c(=O)n1Cc1ccccc1)NCc1ccco1 | 54 | ? | -23%
COc1ccc(/C=C2\CCCC3C2=NN(C(=O)CSc2n[nH]c(N)n2)C3c2ccc(OC)cc2)cc1 (stereo unspecified) | . | -14% | .
CCCCc1nc(N2CCOCC2)c(C#N)c2c1COC(C)(C)C2 | 1 | ? | ?
CC1(C)CC(=O)C(N=Nc2c(Cl)cc(Cl)cc2Cl)=C(O)C1 | ? | 2µM* | -16%
SMILES | PNC assembly inh | ALDH1A1 block | HPGD inh
CCc1ccc(N2CC(C(=O)NCc3ccco3)CC2=O)cc1 (stereo unspecified) | ? | -2% | -12%
CCO[C@@H]1OC(C(=O)N2CCCCCCC2)=C[C@H](c2ccc3c(c2)OCO3)[C@H]1CCCO | . | -4% | .
CCC(C)NC(=O)c1ccccc1NS(=O)(=O)c1ccc(OC)c(OC)c1 (stereo unspecified) | 9 | -8% | -23%
CCOC(=O)CC1C(=O)NCCN1S(=O)(=O)c1ccc(Cl)cc1Cl (stereo unspecified) | 16 | -12% | -10%
CCC1=C(OC(=O)N(CC)CC)N2C(=O)OC(=NCCc3c[nH]c4ccccc34)[C@]2(Cc2ccccc2)[C@H]2C1=CC[C@H]1C(=O)N(C)C(=O)[C@H]12 | . | -1% | -7%
Cc1ccc(NC(=S)NNC(=S)Nc2ccc(C)cc2C)cc1 | . | 0.45µM* | .
COc1ccc(C2=NN3C(=O)c4c(ccc(OC)c4OC)C3C2)cc1 (stereo unspecified) | 13 | ? | -20%
NC(=O)COC(=O)c1ccc(S(=O)(=O)NCc2ccco2)cc1 | . | 5% | .
CC(C)C(NC(=O)CSCc1ccc([N+](=O)[O-])cc1)C(C)C | 13 | -10% | 10µM*
O=C(CSc1nccc(=O)[nH]1)Nc1ccc(Br)c(Cl)c1 | -20 | ? | 32µM*
NNc1nc(-c2ccccc2)c2ccccc2n1 | . | 1% | .
Cc1cc(Cl)ccc1NC(=S)NCCN1CCOCC1 | 36 | 2% | -7%
Oc1ccc(CN2CCCc3ccccc32)c2cccnc12 | ? | 10µM* | -9%
CCOc1cccc(-c2nnc3sc(C4CCCCC4)nn23)c1 | ? | 25µM* | 32µM*
COc1ccc(O[C@H]2C=C[C@@H](c3ccccc3)O[C@H]2COC(=O)CC/C(C)=N\O[C@@H](C)c2cn([C@H]3COC[C@H]3O)nn2)cc1 | . | -3%[13.5 µM] | .
Cc1cc(=O)n(C)c(=O)n1CC(=O)N1CCCCCC1 | ? | ? | -10%
CCCOc1cccc(C(=O)NC(=S)Nc2cccc(NC(=O)c3ccccc3Cl)c2)c1 | ? | 13µM* | -12%
Cc1ccc(C)c(-n2c(SCC(N)=O)nnc2-c2ccccn2)c1 | 43 | 4% | -8%
CCC1=C2CC[C@H]3C(=O)NC(=O)[C@H]3[C@H]2[C@@]2(Cc3ccccc3)C(=NCC3CC3)OC(=O)N2C1=O | . | -1% | -6%
COc1cc(/C=N/N=C2/C(=O)Nc3ccccc32)cc(OC)c1O | 10 | -5% | ?
CCOC(=O)C1=C(C)NC(C)=C(C(=O)OCC)C1C(=O)OCC(=O)N(CC)C1CCS(=O)(=O)C1 (stereo unspecified) | . | -8% | .
CCOC(=O)c1c(-c2ccc(C)cc2)csc1NC(=O)C1CC=CCC1C(=O)O (stereo unspecified) | 27 | -10% | -26%
CCOc1ccc(-c2[nH]ncc2-c2csc(C)n2)c(O)c1 | -14 | 10% | .
CC(NC(=O)Cn1nnc(-c2ccncc2)n1)c1ccccc1 (stereo unspecified) | 10 | -4% | -16%
CC(C)(C)c1ccc(Oc2ccc(NC(=O)CCCC(=O)O)cn2)cc1 | . | 7% | .
SMILES | PNC assembly inh | ALDH1A1 block | HPGD inh
CC(C)NC(=O)NC(=O)COC(=O)c1ccccc1F | -115* | 10% | .
O=C(OC1CCOC1=O)c1cccc(S(=O)(=O)N2CCc3ccccc3C2)c1 (stereo unspecified) | . | 13µM* | .
COC(=O)c1ccc(N)c(N=CC2=C(O)CC(C)(C)CC2=O)c1 | -109* | 20µM* | -22%
Cc1cccc(C)c1-n1c(C)nn(CC#N)c1=O | . | 3% | .
CCN(C(=O)Cc1cccs1)c1nnc(-c2cccnc2)s1 | -25 | ? | -13%
COc1cc(CCC(=O)Nc2cccc(S(=O)(=O)N(C)C)c2)cc(OC)c1OC | 0 | 0% | -1%
CCC(=O)N1CCN(c2ccc(NC(=O)c3ccc(Br)o3)cc2)CC1 | -94* | -1% | -5%
CCN(CC)c1ccc2c(c1)oc(=O)c1c(Cl)cc(=O)oc12 | -4 | 2.2µM* | 5.6µM*
COc1cc(C)c(C)cc1S(=O)(=O)N1CCN(Cc2ccc3c(c2)OCO3)CC1 | 2 | -9% | -14%
CC(C)N(C(=O)COC(=O)[C@@H]1CC(O)CN1S(=O)(=O)c1ccc(C(C)(C)C)cc1)C(C)C (stereo partly specified) | . | 8.9µM* | .
Cc1ccc(C(C(=O)NC(C)(C)C)N(C(=O)c2csnn2)C2CC2)cc1 (stereo unspecified) | -6 | 10% | 0%
